High-throughput results as filed in PubChem BioAssay.
PolyA inhibitor – inhibitors of polyadenylation in S. cerevisiae; activity score, % at 12 µM; AID 1875; 300,000 tested, 0.02% active; S. cerevisiae SKY197-pL101 polyadenylation reporter, beta-gal luminescence; efflux-impaired pdr1/pdr3 knockout yeast; score 100 = 6 SD above DMSO;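 active = lowest replicate activity score at least 50, where 100 means six control SD above control mean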;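 also: yeast exposed to compound for 9 h at 30 °C; higher score means more reporter readthrough which indicates perturbed polyadenylation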
MOR-DOR ag – agonists of human mu-delta opioid receptor heterodimerization | cells, OPRM1-OPRD1 heterodimerization, luminescence | activation, % at 9.3 µM | 340,000 tested, 0.3% active | AID 504326; in the data active = activation above about 18%;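 also: 0% = vehicle-treated cells and 100% = reference agonist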
Target sequence (P35372 whole entry, looked up): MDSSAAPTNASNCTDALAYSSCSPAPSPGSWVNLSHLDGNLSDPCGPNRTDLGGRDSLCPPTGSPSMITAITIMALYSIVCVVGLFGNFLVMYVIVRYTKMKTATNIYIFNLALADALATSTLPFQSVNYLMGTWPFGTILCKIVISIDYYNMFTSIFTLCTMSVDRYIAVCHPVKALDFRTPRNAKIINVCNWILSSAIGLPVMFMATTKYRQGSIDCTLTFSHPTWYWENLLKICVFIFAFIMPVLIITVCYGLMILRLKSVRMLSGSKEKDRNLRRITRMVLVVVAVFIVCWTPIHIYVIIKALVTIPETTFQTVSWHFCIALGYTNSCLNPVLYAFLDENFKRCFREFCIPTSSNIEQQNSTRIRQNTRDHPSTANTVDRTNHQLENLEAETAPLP
Target sequence (P41143 whole entry, looked up): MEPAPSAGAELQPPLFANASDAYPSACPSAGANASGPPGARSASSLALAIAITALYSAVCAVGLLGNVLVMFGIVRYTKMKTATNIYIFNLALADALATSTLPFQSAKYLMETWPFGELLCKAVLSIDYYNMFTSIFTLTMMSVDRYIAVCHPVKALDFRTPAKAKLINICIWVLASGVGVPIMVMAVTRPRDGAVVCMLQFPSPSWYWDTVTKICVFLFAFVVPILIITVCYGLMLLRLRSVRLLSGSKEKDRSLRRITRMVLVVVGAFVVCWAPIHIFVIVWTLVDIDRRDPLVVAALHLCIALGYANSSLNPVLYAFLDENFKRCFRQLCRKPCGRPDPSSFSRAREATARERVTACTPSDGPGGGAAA
HTR5A ag – counter-screen for OPRM1-OPRD1 agonists: human HTR5A agonism; P47898; HTR5A agonist assay, luminescence, cell-based; activation, % at 9.3 µM; 340,000 tested, 0.61% active; AID 504692; in the data active = activation mostly above about 9.5%, no sharp cut-off; inactive = mostly below about 7.6%;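 also: 0% = cells with vehicle only and 100% = reference agonist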
HTR5A inv ctr – inverse agonist of human HTR5A in OPRM1-OPRD1 counter-screen; P47898; HTR5A cell line, luminescence, inverse agonism; inhibition, % at 9.3 µM; 340,000 tested, 0.083% active; in the data active = inhibition mostly above about 23%, no sharp cut-off; inactive = mostly below about 18%;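 also: 0% = cells with DMSO and 100% = no-cell wells with DMSO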
OPRM1-OPRD1 inv – inverse agonists of human mu-delta opioid receptor heterodimerization. P35372+P41143. cell-based MOR-DOR heterodimer luminescence, inverse agonism. inhibition, % at 9.3 µM. 340,000 tested, 0.21% active. AID 504357; in the data active = inhibition above about 22%, passing the limit was not always enough;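 also: 0% = cells with DMSO and 100% = wells without cells with DMSO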
NALP1 inh – blocks the NALP1 inflammasome reconstituted in yeast; 280,000 tested, 0.61% active; inhibition, % at 10 µM; AID 2071; S. cerevisiae NALP1/ASC/caspase-1 growth, X-gal OD620, 72 h; in the data active = inhibition mostly above about 24%, no sharp cut-off; inactive = mostly below about 32%
* hit, by the source's call; i = inactive; ? = inconclusive; · = no result given. Compounds with a hit are over-represented: about 1.6% of the library has one in this group of screens.

SMILES | PolyA inhibitor | MOR-DOR ag | HTR5A ag | HTR5A inv ctr | OPRM1-OPRD1 inv | NALP1 inh
NNC(=S)NCc1cccnc1 | 4.8 | -2.1 | -4.5 | 16.4 | 11.1 | 73.8*
Cc1ccc(S(=O)(=O)NNC(=O)c2snnc2C)cc1 | -1.9 | 0.8 | -0.1 | 2.8 | -4.2 | 37.0*
O=C(NCCNc1ccc([N+](=O)[O-])cc1C(F)(F)F)c1cccc(F)c1 | 0.4 | 1.8 | 13.8* | 5.5 | -9.3 | 32.6
Oc1ccccc1/C=N/NC(=S)NCCc1ccccc1 | -10.2 | 5.2 | 10.2* | -38.1 | -23.3 | 4.2
O=C(NCc1ccco1)c1ccccc1-c1nc(-c2ccc(F)cc2)no1 | -9.9 | -3.4 | 1.6 | 15.9 | 17.8 | 8.2
COC(=O)[C@H](NCc1ccc(OC)c(B(O)O)c1)C(C)C | · | -4.5 | 10.5* | -39.0 | 20.9 | ·
O=C(CSC(=S)N1CCCC1)N(Cc1nnc(-c2ccccc2Cl)o1)C1CC1 | · | -6.1 | 4.5 | -10.2 | 23.0 | ·
Cc1ccc2[nH]c3c(Cl)ncnc3c2c1 | -60.8 | · | · | · | · | ·
O=c1[nH]c(C2CCN(S(=O)(=O)/C=C/c3ccccc3)CC2)nc2c1nnn2Cc1ccccc1 | -13.4 | -2.1 | 1.9 | -1.1 | 13.1 | 7.7
COc1ccc(C2=NN(S(=O)(=O)c3ccccc3)C(c3ccccc3)C2)cc1 (stereo unspecified) | -20.8 | -2.1 | 1.6 | -3.5 | 10.8 | -27.5
O=C(N/N=C/c1ccc(OCc2ccc(F)cc2)cc1)c1ccccc1 | -8.8 | 5.1 | -0.3 | 0.8 | -23.7 | 6.1
OC(CNCCc1ccc(C(F)(F)F)cc1)COc1cccc2ccccc12 (stereo unspecified) | -1.2 | 16.2 | 5.0 | -13.2 | -116.8 | 102.8*
Cc1csc2c(SCC(=O)NNC(=O)C(Cl)Cl)ncnc12 | -16.3 | · | · | · | · | -7.2
S=C1NC2=C(CCC/C2=C\c2ccc(Cl)cc2)C(c2ccc(Cl)cc2)N1 (stereo unspecified) | 12.3 | 0.4 | 7.2 | -26.1 | -1.9 | 40.4*
COc1ccc2[nH]c3c(C)c4ccncc4c(C)c3c2c1 | -5.8 | 3.0 | 4.9 | -9.1 | -15.1 | 55.3*
Nc1nc(SCC(=O)Nc2ccc([N+](=O)[O-])cc2)[nH]c(=O)c1NC(=O)c1ccc(Br)cc1 | -2.5 | -3.1 | 2.7 | 8.1 | 10.2 | 26.9*
CCC(C)N(C(=O)COC(=O)Cc1n[nH]c(=O)c2ccccc12)C1CCS(=O)(=O)C1 (stereo unspecified) | 2.6 | -2.2 | 7.1 | -25.0 | 12.9 | 26.4*
OC(CNCCc1ccc(C(F)(F)F)cc1)COc1ccc2ccccc2c1 (stereo unspecified) | 1.4 | 4.4 | 1.9 | -4.5 | -21.9 | 96.0*
O=C(NC(c1ccc(Cl)cc1)c1c(O)ccc2ccccc12)c1ccccc1 (stereo unspecified) | · | -1.7 | -1.2 | -2.8 | 9.3 | 19.5
Cc1cc2cc(C(c3nnnn3C(C)(C)C)N(Cc3ccco3)CC3CCCO3)c(=O)[nH]c2cc1C (stereo unspecified) | 0.6 | -2.2 | 2.7 | -7.4 | 9.6 | 4.8
CN(C)CC(CCC(CN(C)C)C(=O)c1ccccc1)C(=O)c1ccccc1 (stereo unspecified) | -4.4 | -3.1 | 1.0 | -2.6 | 15.4 | 26.3*
COCCn1c(SCC(=O)NC2CCCC(C)C2C)nc2ccccc2c1=O (stereo unspecified) | · | -1.8 | 2.1 | -5.9 | 11.7 | ·
Cc1cccc(OCCN2C(=O)c3ccccc3C2=O)c1 | -5.7 | 2.9 | 2.0 | -21.6 | -16.0 | 14.3
O=C1CCN(C(=O)Nc2cccc(Cl)c2)N1 | 9.4 | -0.5 | 11.5* | 18.3 | 2.2 | 21.0
CC1=C/C(=N\OS(=O)(=O)c2ccccc2)C(C(C)C)=CC1=O | · | 186.1* | 19.8* | -17.5 | i | 102.3*
SMILES | PolyA inhibitor | MOR-DOR ag | HTR5A ag | HTR5A inv ctr | OPRM1-OPRD1 inv | NALP1 inh
COc1cccc(OCc2cc(C(=O)NC(C)c3cnn(C)c3C)no2)c1 (stereo unspecified) | -15.7 | 2.2 | 5.3 | -0.7 | -11.3 | 31.0
O=C1[C@H](Cc2ccccc2)NCC=CC[C@H](c2ccco2)N1Cc1ccccc1 | · | 0.4 | 2.1 | 5.9 | -2.2 | ·
Clc1nc(NC2CCCCC2)c2cn[nH]c2n1 | · | -1.9 | 2.8 | -11.4 | 9.7 | ·
Cc1cc(Br)ccc1OCCn1ccnc1 | 6.2 | -3.9 | 3.1 | 1.6 | 20.7 | 55.2*
O=C(c1ccc(F)cc1)N1CCOCC1 | 4.9 | -0.9 | -5.0 | -6.6 | 5.2 | 26.3*
NC(=O)CC[C@@H]1NC(=O)[C@@H]2CCCN2C(=O)c2cc([N+](=O)[O-])cc(I)c2NCCCC[C@@H](C(=O)NC(CC(=O)O)C(N)=O)NC1=O (stereo partly specified) | -12.7 | -2.8 | -3.4 | -10.3 | 15.7 | 24.9
CCOC(=O)C1C(=O)C(C(C)=O)C(=O)CC1CC(C)SCC (stereo unspecified) | 19.2 | 1.0 | -3.4 | -8.8 | -6.0 | 44.0*
CN1CCN(c2ccc(NC(=O)c3ccc(Br)o3)cc2)CC1 | 7.6 | 0.8 | 0.3 | 2.8 | -4.2 | 16.2
Cc1cc(=O)oc2cc(OCC(=O)Nc3ccc(N4CCC(C)CC4)cc3)ccc12 | -1.0 | 16.1 | 10.5* | -36.1 | -82.8 | 6.7
COc1ccc(Oc2ccc(C(F)(F)F)cc2NC(=O)c2ccc(OC)cc2)cc1 | -0.1 | 3.4 | -2.0 | -25.4 | -17.1 | ·
CCN1CCN(C(=O)c2ccc3c(=O)n(C4CCCC4)c(=S)[nH]c3c2)CC1 | -2.4 | -1.8 | 9.3* | 12.3 | 9.3 | 3.2
O=C(Nc1ncccc1O)c1cccc(S(=O)(=O)N2CCCC2)c1 | -1.3 | -4.5 | 2.4 | -14.9 | 21.8 | ·
CCOc1ccc2oc(C(=O)Nc3ccc4c(c3)OCO4)c(C)c2c1 | -38.8 | 1.1 | 0.6 | -1.4 | -6.4 | 21.8
COc1ccccc1COCC(O)CNCCc1ccc(C(F)(F)F)cc1 (stereo unspecified) | 4.9 | 7.7 | 0.2 | -0.6 | -36.8 | 24.5
COc1ccc(CCNCC(O)COc2cccc(Br)c2)cc1 (stereo unspecified) | -12.7 | 0.4 | 0.9 | -2.6 | -2.1 | 4.5
Cc1ccccc1-c1noc(-c2ccccc2C(=O)NCc2ccco2)n1 | -7.2 | -0.8 | -0.8 | -2.6 | 4.2 | 38.7*
COc1ccc(NC(=O)Cn2c(=O)sc3ccccc32)c(OC)c1 | 5.9 | -0.7 | 1.7 | -4.6 | 3.7 | 39.4*
COc1ccc(Cc2noc(CN(C)CCN3CCc4ccccc4C3)n2)cc1OC | ? | -1.5 | 4.8 | -5.0 | 7.8 | 28.9*
